Screening data: PubChem BioAssay, The Scripps Research Institute Molecular Screening Center
TTR transcr act: TTR transcription activation, primary screen; SH-SY5Y TTR promoter Gaussia luciferase, luminescence; 100% = recombinant luciferase protein wells; activation, % at 16.7 µM; 1.3% of 92,000 active; AID 1117267;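 active = activation above the mean of all tested compounds plus 3 SD, cut at about 9.5% in these data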;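 also: cells exposed to compounds for one day before reading; 0% = median of all test compound wells on the plate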
HuH7 TTR inh: decreases TTR transcription in HuH7 cells in activator counter-screen. shares compounds with TTR transcr act. HuH7 TTR promoter-Gaussia luciferase reporter, luminescence. inhibition, % at 16.7 µM. 4% of 1,100 active;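 active = average inhibition above the solvent-only control wells' mean plus 3 SD, cut at about 15% in these data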;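 also: 0% = cells with DMSO only and 100% = cells with inhibitor control FD; inhibitors lower well luminescence so higher value means more inhibition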
TTR act confirm: human TTR transcription activation, confirmation; AID 1117280; 1,100 tested, under 10 active; activation, % at 16.7 µM; SHSY5Y TTR promoter Gaussia luciferase, luminescence; 100% = purified Lucia enzyme wells, no cells; shares compounds with TTR transcr act;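 active = mean activation above a set limit taken from the earlier primary screen, cut at about 11% in these data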;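 also: 0% = DMSO-treated cells and 100% = recombinant Lucia luciferase without cells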
Active calls of the source: *. Only a selection was taken, and hits are over-represented in it overall.

SMILES	TTR transcr act	others
Oc1ccc(/C=N/NC(=S)Nc2cccnc2)cc1O	-2
COc1cccc(CNC(=O)[C@@H](C)N2C(=O)N3CCc4c([nH]c5ccc(OC)cc45)C3(C)C2=O)c1 (some centres undefined)	4
Cc1cc(C)c(NC(=O)COC(=O)C23CC4CC(CC(O)(C4)C2)C3)c(Cl)c1	2
CC(=O)c1ccc(NC(=O)C(C)OC(=O)C2CC(=O)N(c3ccc4c(c3)OCCO4)C2)cc1 (centres undefined)	2
CCOC(=O)C(=O)Nc1ccccc1C#N	25*	HuH7 TTR inh=-3;TTR act confirm=2
COCc1c(C(=O)N/N=C(/C)c2ccc(OCc3ccccc3)cc2)nnn1-c1nonc1N	4
O=C/C(=C\Nc1ccc(Br)cc1)c1nc2ccccc2o1	3
O=C(NC1CCCCCC1)c1cccc(S(=O)(=O)N2CCOCC2)c1	3
Cc1cc(NC(=O)c2cc([N+](=O)[O-])cc([N+](=O)[O-])c2C)no1	3
O=C(NCc1csc2ccccc12)Nc1cc(Cl)cc(Cl)c1	1
CC(C)(C)c1ccccc1OCC(=O)NCCCn1ccnc1	-1
O=C(Nc1ccccc1)c1ccn[nH]1	15*	HuH7 TTR inh=-9;TTR act confirm=-1
Cc1cc(C)cc(C(=O)NCC(=O)NNC(=O)CSc2ccccc2F)c1	-1
CC1=C(C(=O)Nc2cc(C(=O)NCCCOC(C)C)ccc2C)SCCO1	3
CC1=C(C(=O)N(C(C)C)C(C)C)CC(CC(=O)NCc2cccs2)C(=O)N1CCC1=CCCCC1 (centres undefined)	-1
CN(CCc1ccccc1)C(=O)c1ccc(NC(=O)Cc2ccc(NC(=O)C3CCN(C(=O)c4ccccc4)CC3)cc2)cc1	7
CC(=O)N1c2ccccc2NC2=C(C(=O)CCC2)C1c1cccnc1 (centres undefined)	-1
Cc1ccc(OCCn2c(CCNC(=O)c3ccc(F)cc3F)nc3ccccc32)cc1	2
CCOC(=O)Cc1csc(NC(=O)COc2ccc3c(c2)CCC3)n1	14*	HuH7 TTR inh=-24;TTR act confirm=0
COc1ccc(OCC(=O)Nc2ccccc2OC)cc1	6
CC1CC(C)CN(C(C(=O)NC2CCCCC2)c2ccnc3ccccc23)C1 (centres undefined)	1
COc1ccc(C(=O)C2CCCN(S(=O)(=O)c3ccc(C(C)=O)cc3)C2)c(C)c1 (centres undefined)	-2
C#CCOCCOCCOCCNc1nc(N2CCN(C(=O)[C@H](CC(N)=O)n3cc([C@@H](N)CC(N)=O)nn3)CC2)nc(N2CCN(C(=O)[C@H](CC(N)=O)n3cc([C@@H](N)CC(N)=O)nn3)CC2)n1	14*	HuH7 TTR inh=-4;TTR act confirm=0
CCOC(=O)c1sc(N(Cc2ccccc2)C(=O)COC(=O)c2ccccc2O)nc1C	13*	HuH7 TTR inh=-14;TTR act confirm=1
CCn1c(SCC(=O)Nc2ccc(OC)cc2)nc2nc3c(cc2c1=O)CCCC3	-1
SMILES	TTR transcr act	others
COc1ccc(CN2C(=O)C(CC(=O)NC(c3ccccc3)c3ccccc3)CC(C(=O)N(C)C)=C2C)cc1 (centres undefined)	0
Cc1cc(C)c(C)c(OCC(=O)O/N=C(\N)c2ccccn2)c1	10*	HuH7 TTR inh=-21;TTR act confirm=0
CCCCNC(=O)O[C@H]1CC[C@@]23CCCN2C(=O)CCC[C@H]3[C@H]1C	-1
CCCCOc1ccc(S(=O)(=O)NC(=O)C2(C)CCN2C(=O)c2cccc(F)c2)cc1 (centres undefined)	1
C[C@H](CO)N1C[C@H](C)[C@H](CN(C)S(=O)(=O)c2cccc(F)c2)Oc2cc(Br)ccc2S1(=O)=O	2
Cc1ccc(NC(=O)c2ncn(CCCNCc3ccccc3)n2)cc1C	13*	HuH7 TTR inh=-10;TTR act confirm=0
Cc1ccc(NC(=O)CCn2c(=O)[nH]c3ccsc3c2=O)cc1F	3
c1ccc(CCc2nc3ccccc3[nH]2)cc1	1
C[C@H]1C(=O)[C@]23C[C@H]1CC[C@H]2[C@]1(C)[C@@H](O)CC[C@@](C)(C(=O)O)[C@H]1C[C@@H]3O	0
O=C(COc1ccc(Br)cc1)Nc1ccc(S(=O)(=O)Nc2ccccn2)cc1	-1
CCOC(=O)C1(Cc2cccc(Cl)c2)CCCN(C(=O)c2c(CC)noc2C)C1 (centres undefined)	-1
CCOC(=O)c1sc(NN=C(C(=O)OC)C(=O)OC)c(C(=O)OCC)c1C	-1
O=C(O)c1ccc(CSc2nnc(Cc3ccccc3)o2)cc1	13*	HuH7 TTR inh=42*;TTR act confirm=-2
CN1c2ccc(Cl)cc2C(=O)NC1C1CC=CCC1 (centres undefined)	3
CCOC(=O)[C@]12CCCC=C1N(Cc1ccccc1)C(=O)[C@H](CC(=O)NCc1ccc(OC)c(OC)c1)C2	-2
O=C(Nc1ccc(N2C(=O)[C@@H]3[C@H](C2=O)[C@@H]2C=C[C@H]3C2)c(Cl)c1)c1ccccn1	-2
O=C(CNC(=O)c1cccs1)NCCN1CCC(Cc2ccccc2)CC1	2
CCn1ncc(/C=N\NC(=O)c2csc3ccccc23)c1C	15*	HuH7 TTR inh=18*;TTR act confirm=-1
COc1ccc(Cl)cc1CN1CCOCC1	0
C=CCC[C@@H](Cc1ccc(F)cc1)C(=O)OCCNC(=O)[C@H](CC=C)CC(=O)NCCO	2
CCCC1CCC2(CC1)CCC2OC(=S)Nc1ccccc1 (centres undefined)	0
O=C(O)CC/C(=N/NC(=O)c1cccs1)c1ccccc1	-1
COc1cccc(C(C)(O)c2nc(-c3ccc(OC)nc3)cs2)c1 (centres undefined)	0
CC1=[N+](C)N(c2ccccc2)C(=O)C1N=C/C=C/c1ccccc1 (centres undefined)	0
O=C(CN1C(=O)NC2(CCCC2)C1=O)N1CCCSC1=Nc1ccccc1	-2
SMILES	TTR transcr act	others
O=C(c1cc(-c2ccccc2)nn1CC1CC(c2cccnc2)=NO1)N1CCOCC1 (centres undefined)	2
CNC[C@H]1OCc2cnnn2CCCC(=O)N([C@@H](C)CO)C[C@@H]1C	1
O=C(c1ccccc1)c1cccn1CC(=O)N1CCCCCC1	10*	HuH7 TTR inh=-11;TTR act confirm=0
O=C(OCCNC(=O)c1cc2ccccc2oc1=O)c1cccnc1	12*
CCN(C(=S)Nc1ccc(C(C)=O)cc1)C1CCCCC1	32*	HuH7 TTR inh=-4;TTR act confirm=0
CCSc1ccc([C@@H]2[C@H]3C(=O)N(C)C(=O)[C@H]3[C@]3(C(=O)OC)CCCCN23)cc1	-1
COCCn1cnc2c1c(=O)n(CC(=O)Nc1cc(C)on1)c(=O)n2Cc1ccccc1	16*	HuH7 TTR inh=-15;TTR act confirm=0
CC(C)c1ccc(N(CC(=O)NC2CCCCC2)C(=O)CCC(=O)Nc2ccccn2)cc1	1
COc1cc(NS(=O)(=O)c2ccc(NC(=O)COc3ccc(C)cc3)cc2)nc(OC)n1	0
CN(C)c1ccc(C(CNC(=O)c2ccco2)N2CCCC2)cc1 (centres undefined)	0
COc1ccc(OC)c(CN2CCN(C(=O)CNC(=O)c3ccccc3F)CC2)c1	0
COc1ccc(Cc2nnc(NC(=O)c3ccc(OC(C)=O)cc3)s2)cc1OC	5
Cc1ccc(N2C(=O)[C@@H]3C(c4cccnc4)=NO[C@@H]3C2=O)cc1	2
Cc1ccc(NC(=O)CC(C)c2ccccc2)cc1S(=O)(=O)N1CCOCC1 (centres undefined)	-5
COCCN(C(=O)c1ccc(N(C)S(=O)(=O)c2ccc(C)cc2)cc1)c1c(N)n(CC(C)C)c(=O)[nH]c1=O	9.8*	HuH7 TTR inh=5;TTR act confirm=0
CCOC(=O)c1cnc2cc(-c3ccc(Br)cc3)nn2c1C	2
CCc1ccccc1NC(=O)C1CCCN(c2ncccn2)C1 (centres undefined)	12*	HuH7 TTR inh=-10;TTR act confirm=1
CN[C@H]1C[C@H]2c3cc(-c4ccccc4)ccc3CCN2C(=O)[C@H]1[C@H](C)O	-1
O=C(Nc1ccccc1Br)c1cccc2ccccc12	0
CC(C)(C)OC(=O)[C@H](Cc1ccccc1)NC(=O)c1[nH]cnc1C(=O)Nc1ccccc1F	0
C[C@H]1[C@@H](NC(=O)/C=C/c2ccccc2)CC[C@@]23CCCN2C(=O)CCC[C@@H]13	0
